# Assay results: PubChem BioAssay (EPA / NIEHS)
# Active and inactive are the calls of the source. How the source made its calls: active means hit-call score of the fitted dose curve at least 0.9, where 1 is the maximum; inactive means score below 0.9.
# Read-out: Potassium channel subfamily K member 1 (KCNK1), KCNK1 (gene 3775)
# Test: LTEA_HepaRG_KCNK1: Life Technologies and Expression Analysis (LTEA) Assay for Potassium channel subfamily K member 1 (KCNK1) using HepaRG (AID 2283511)
# Settings: mRNA level, 48 h; actives raise or lower the signal
# Protocol: LTEA_HepaRG is a cell based, multiplexed-readout assay that uses HepaRG, a human liver cell line, with measurements taken at 48 hours after chemical dosing on a 96-well plate.LTEA_HepaRG_KCNK1 is one of 102 assay component(s) measured in the LTEA HepaRG cell culture assay. It is a marker of Hyperplasia.Data from the assay component LTEA_HepaRG_KCNK1 was analyzed into 1 endpoint. This assay endpoint, LTEA_HepaRG_KCNK1, was analyzed with bidirectional fitting relative to DMSO as the negative control and baseline of activity. Using a type of inducible reporter, measures of mRNA induction for gain or loss-of-signal activity can be used to understand regulation of transcription factor activity. To generalize the intended target to other relatable targets, this assay endpoint is annotated to the ion channel intended target family, where the subfamily is potassium channel.
# A total of 1060 chemcials from the ToxCast library were tested in eight-point concentration-response experiments. Cell culture and cytotoxicity assays were conducted at Thermo Fisher Scientific's Custom Services facility (Madison, WI). A single lot of human HepaRG cells (Thermo Fisher Scientific, Frederick, MD) was used for the cell culture experiments. 96-well format collagen type I coated plates of human HepaRG cells were prepared using established methods. Briefly, cryopreserved HepaRG cells were thawed, plated at a density of approximately 100,000 cells/well in HepaRG Thaw, Plate, and General Purpose media (HPRG770, Thermo Fisher Scientific), and incubated for 48 hours. 0.5% DMSO was selected as vehicle control to balance the requisite need of DMSO in HepaRG cultures to maintain differentiation (for example, baseline metabolism, proportions of hepatocytes vs. cholangiocytes), while enabling further hepatic receptor pathway activation (for example, PXR and CAR) in response to chemical exposure. 48 hours after plating, the culture medium was replaced with HepaRG Serum-Free Incudtion Media. Cells were exposed to each test chemical in duplicate and maintained in CO2 incubators for another 48 hours. Chemical plates were thawed to room temperature and 200x concentrations of treatment groups were prepared. 8-point conentration-reponse curves were made with the highest exposure at 100 uM, followed by half-log dilutions, all in 0.5% DMSO. Each test plate contained variouse controls, induction positive controls (1mM phenobarbital), cytotoxicity positive controls ([…] aflatoxin B1), vehicle controls (0.5% DMSO), and total lysis controls (0.5% DMSO). Cell morphology images were taken using an Essen IncuCyte FLR automated microscope, with six 96-well plates imaged in about 24 minutes. Images were captured and exported and JPEG files. Spent culture media was transfered to black-well plates for the LDH assay, and remaining media was sorted at -80 C for later use. Cells were treated with RLT buffer and frozen until shipped for gene expression analysis. Total RNA was isolated from the cell suspension in 75 uL of Buffer RLT (Qiagen, Germantown, MD 20874) by Quintiles/Expression Analysis (Durham, NC) using a custom isolation procedure. Total RNA from each plate well was transferred to a preamplification plate. Fluidigm's 96.96 Dynamic ArrayTM (Fluidigm, Amsterdam, the Netherlands) technology was used for gene expression analyses by quantitative reverse transcription polymerase chain reaction (qRT-PCR, performed by Quintiles/Expression Analysis, Durham, NC)89. Standard TaqManTM Assays (Applied Biosystems/ThermoFisher Scientific, Foster City, CA) were used to assess the expression of 93 genes selected based on their selectivity and sensitivity to important hepatic receptors known to be modulated by environmental chemicals; importance in human hepatocyte functionality; and hepatotoxicity. […]
row,Structure (SMILES),outcome
1,ClC1=C(Cl)[C@]2(Cl)[C@H]3[C@H]([C@@H]4C=C[C@H]3C4)[C@@]1(Cl)C2(Cl)Cl,inactive
2,O=Cc1ccco1,inactive
3,CC(C)N(Cc1ccccc1)C(=O)C(C)(C)C,inactive
4,Clc1ccc(C(c2ccc(Cl)cc2)C(Cl)Cl)cc1,inactive
5,CCNS(=O)(=O)C(F)(F)C(F)(F)C(F)(F)C(F)(F)C(F)(F)C(F)(F)C(F)(F)C(F)(F)F,inactive
6,Cc1ccc(N)c(N)c1,inactive
7,Nc1ccc(N=Nc2ccccc2)cc1,inactive
8,CCCCOC(=O)c1ccccc1C(=O)OCc1ccccc1,inactive
9,O=C(O)C1C2CCC(O2)C1C(=O)O (stereo not given),inactive
10,CC(O)CCO (stereo not given),inactive
11,OCCCl,inactive
12,c1ccc(N=Nc2ccccc2)cc1,inactive
13,c1ccc2c(c1)oc1ccccc12,inactive
14,CN(C)c1ccccc1,inactive
15,COP(=S)(OC)SCN1C(=O)c2ccccc2C1=O,inactive
16,Cc1ccc(N=C=O)cc1N=C=O,inactive
17,CNC(=O)Oc1cccc2c1OC(C)(C)C2,inactive
18,CCN(CC)CCO,inactive
19,CN(C)[C@@H]1C(=O)C(C(N)=O)=C(O)[C@@]2(O)C(=O)C3=C(O)c4c(O)cccc4[C@@](C)(O)[C@H]3C[C@@H]12,inactive
20,N#CC(Br)Br,inactive

row,Structure (SMILES),outcome
1,O=[N+]([O-])c1ccc(Oc2ccc(Cl)cc2Cl)cc1,inactive
2,OCCCBr,inactive
3,CN(C)C(=O)Nc1ccc(Cl)cc1,inactive
4,CC(C)(C)C(O)(CCc1ccc(Cl)cc1)Cn1cncn1 (stereo not given),inactive
5,Cc1cccc(N)c1N,inactive
6,Clc1ccc(C(c2ccc(Cl)cc2)C(Cl)(Cl)Cl)cc1,inactive
7,Cc1ccc([N+](=O)[O-])cc1,inactive
8,O=C1CCCO1,inactive
9,Cc1ccc(N)cc1,inactive
10,c1ccc2c(c1)-c1cccc3cccc-2c13,inactive
11,O=[N+]([O-])C(Br)(CO)CO,inactive
12,CS(=O)(=O)NC(=O)c1cc(Oc2ccc(C(F)(F)F)cc2Cl)ccc1[N+](=O)[O-],inactive
13,CCCSC(=O)N(CCC)CCC,inactive
14,CCCCCOC(=O)c1ccccc1C(=O)OCCCCC,inactive
15,CN(C)c1ccc(C(=O)c2ccc(N(C)C)cc2)cc1,inactive
16,Nc1ccc([N+](=O)[O-])cc1,inactive
17,CCCCC(CC)COC(=O)c1ccc(C(=O)OCC(CC)CCCC)c(C(=O)OCC(CC)CCCC)c1 (stereo not given),inactive
18,ClC1=C(Cl)C2(Cl)C3C(Cl)C=CC3C1(Cl)C2(Cl)Cl (stereo not given),inactive
19,CCCCCCCCn1sccc1=O,inactive
20,CC(C)COC(=O)c1ccccc1C(=O)OCC(C)C,inactive
